In all, about 5,500 compounds went through this assay and about 2,000 (36%) were called active. Roughly 18% stayed inconclusive and do not appear here. The list shows a part of the results. A number with no mark means an inactive call. No stated cut-off is given here; in the data, active means normalized growth mostly below about 0.91 (no sharp cut-off); inconclusive means no clear call, values can overlap the other calls; inactive means mostly above about 0.92.

This assay can be described thus: chemical genetic growth profiling, strain panel (AID 1159580).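 Further: tested at 20 µM; growth read once vehicle control cultures reached saturation at 30 °C; 1 = growth at the plate median or of vehicle wells; lower values mean less growth of the strain.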 The conditions noted are these: S. cerevisiae deletion strains, growth OD.

As to `CC[C@@H](C)[C@H]1O[C@]2(CC[C@@H]1C)C[C@@H]1C[C@@H](C/C=C(\C)[C@@H](O[C@H]3C[C@H](OC)[C@@H](O[C@H]4C[C@H](OC)[C@@H](O)[C@H](C)O4)[C@H](C)O3)[C@@H](C)/C=C/C=C3\CO[C@@H]4[C@H](O)C(C)=C[C@@H](C(=O)O1)[C@]34O)O2`, the normalized growth was 0.732 (active) (locus YAL013W, strain DEP1, hits give low values); 1.01 (locus YAL040C, strain CLN3, hits give low values); 0.948 (locus YCL061C, strain MRC1 (second series), hits give low values); 0.613 (active) (locus YDR363W, strain ESC2, hits give low values); 1.02 (locus YER002W, strain NOP16, hits give low values); 1.01 (locus YNL175C, strain NOP13, hits give low values). The normalized growth is, setting by setting: (locus YNL197C, strain WHI3, hits give low values) 1.02; (locus YNL224C, strain SQS1, hits give low values) 0.993; (locus YOR083W, strain WHI5 (second series), hits give low values) 0.981; (locus YPL241C, strain CIN2, hits give low values) 0.869 (active).

(Values after PubChem BioAssay AID1159580 (chemical genetic matrix, 2015).)
